Assay results from PubChem BioAssay (NCATS).
Records with an inconclusive call do not appear. A number with no mark means an inactive call. Calls come from the whole dose curve; as a rule, active = well fitted activation curve with a large enough effect; inconclusive = small, poorly fitted or top-dose-only effect; inactive = no such curve, though single readings can be large or run the other way.

Target: Cellular tumor antigen p53 (Homo sapiens) (UniProt P04637)
Assay: Primary qHTS for small molecule compounds that upregulate eGFP-tagged delta133p53alpha (in N-terminal) cells. (AID 2060322);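 note: series mostly up to about 56 µM; 0% = DMSO vehicle and 100% = reference activator; nearly all actives have a fitted effect of over 75% in size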
Settings: NCI-H358 eGFP-delta133p53alpha fluorescence, 24 h; activation: active compounds read high
In short: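 NCI-H358 cells pre-induced 24 h with 10 ng/ml doxycycline to express N-terminal eGFP-delta133p53alpha, then dosed 24 h at 37C without doxycycline; fixed, Hoechst-stained, GFP intensity by laser scanning cytometry, normalized to DMSO (0%) and 57.5 uM 5-azacytidine (100%).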

Chain of Cellular tumor antigen p53 (Homo sapiens) (P04637 whole entry, looked up): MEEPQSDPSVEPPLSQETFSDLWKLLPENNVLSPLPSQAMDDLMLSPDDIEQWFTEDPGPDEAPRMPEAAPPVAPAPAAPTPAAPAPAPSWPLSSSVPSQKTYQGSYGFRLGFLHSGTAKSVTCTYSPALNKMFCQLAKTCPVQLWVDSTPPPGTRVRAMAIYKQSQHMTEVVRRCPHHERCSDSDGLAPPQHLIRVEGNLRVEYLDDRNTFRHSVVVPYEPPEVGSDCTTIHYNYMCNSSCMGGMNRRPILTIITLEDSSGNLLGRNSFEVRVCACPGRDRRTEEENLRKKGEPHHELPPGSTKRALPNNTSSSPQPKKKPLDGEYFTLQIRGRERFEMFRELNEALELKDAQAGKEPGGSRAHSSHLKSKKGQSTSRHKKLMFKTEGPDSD

Row | Compound | activation [%]
1 | O=C(C=Cc1ccc(CN(CCO)CCc2c[nH]c3ccccc23)cc1)NO | 23.4
2 | CSc1ccc(/C=C2/C(C)=C(CC(=O)O)c3cc(F)ccc32)cc1 | -8.47
3 | O=C1CN(/N=C/c2ccc([N+](=O)[O-])o2)C(=O)N1 | -7.53
